KCNQ2 enhance – potentiators of rat KCNQ2 potassium channel | O88943 | 310,000 tested, 0.54% active | CHO-K1 KCNQ2, FluxOR thallium flux fluorescence; stronger effect = higher value | B-score at 10 µM | AID 2239;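 active = fluorescence ratio B-score at least 3 SD of library B-scores, with initial fluorescence B-score within 3 of them, cut at about 5.3 in these data; same plate scores as AID 2156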;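 also: B-score of peak minus minimum over baseline fluorescence ratio after K+ and Tl+ stimulus; positive B-score means potentiation of KCNQ2 with more thallium influx and brighter signal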
KCNQ2 block – blocks the rat KCNQ2 potassium channel | O88943 | CHO-K1 KCNQ2, FluxOR thallium flux, 20 min; stronger effect = lower value | B-score at 10 µM | 310,000 tested, 1.1% active;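 active = fluorescence ratio B-score at most minus 3 library SDs, with starting brightness B-score within 2 library SDs, cut at about -5.5 in these data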
Kir21 confirm – confirmation of mouse Kir2.1 potassium channel inhibitors | shares compounds with KCNQ2 enhance | Kir2.1-expressing cells, FluxOR thallium flux fluorescence; stronger effect = lower value | 2,300 tested, 41% active | Tl flux remaining, % of negative control (stronger effect = lower value), % at 10 µM;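 active = Primary-screen hit whose thallium flux fell at least 3 control SD below untreated wells in both duplicates, with normal baseline fluorescence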;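 also: 0% = blank wells without stimulus and 100% = stimulated no-compound controls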
Target sequence (P35561 whole entry, looked up): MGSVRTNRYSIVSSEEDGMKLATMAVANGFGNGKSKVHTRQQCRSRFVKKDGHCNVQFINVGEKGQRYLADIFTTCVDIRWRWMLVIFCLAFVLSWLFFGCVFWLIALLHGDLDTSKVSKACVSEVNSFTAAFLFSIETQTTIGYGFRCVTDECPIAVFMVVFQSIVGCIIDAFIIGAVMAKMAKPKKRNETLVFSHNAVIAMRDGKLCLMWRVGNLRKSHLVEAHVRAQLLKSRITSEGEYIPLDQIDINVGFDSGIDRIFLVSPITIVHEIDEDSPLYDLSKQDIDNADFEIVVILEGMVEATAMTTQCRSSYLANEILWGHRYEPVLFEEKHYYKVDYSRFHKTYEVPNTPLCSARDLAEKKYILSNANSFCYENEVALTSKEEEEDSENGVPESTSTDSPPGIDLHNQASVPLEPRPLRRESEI
HEK293 ctr – counter-screen for Kir2.1 inhibitors: effect in parental HEK293 cells; shares compounds with KCNQ2 enhance; FluxOR thallium flux fluorescence; 0% = unstimulated blank wells; FluxOR signal as % of negative control (100 = no effect), % at 10 µM; 2,300 tested, 19% active; AID 2105;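 active = dye signal at least 3 control SD above or below untreated wells in both duplicates, raw fluorescence within 3, either direction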;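 also: percent is based on the flux ratio of peak minus minimum fluorescence over baseline F0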
CHO-K1 ctr – counter-screen for KCNQ2 potentiators: effect in parental CHO-K1 cells. shares compounds with KCNQ2 enhance. FluxOR thallium flux fluorescence; zero = vehicle mean+3SD, 100% = vehicle-minus-blank window. 1,200 tested, 43% active. activity increase over 3SD of controls, % at 10 µM;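 active = signal rise of at least 3 SD above the untreated control mean, in both duplicate wells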;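 also: counter screen of KCNQ2 potentiator hits so any rise reflects channel-independent effects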
KCNQ1 pot spec – selectivity of KCNQ2 potentiators: effect on human KCNQ1; shares compounds with KCNQ2 enhance; CHO KCNQ1 stable, FluxOR thallium flux fluorescence; beyond 3SD, as % of vehicle-control signal; activation over 3SD threshold, % at 10 µM; 1,200 tested, 28% active;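 active = fluorescence ratio rise of at least 3 SD of vehicle wells above their mean, in both replicate wells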;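 also: 0% = vehicle mean plus 3 SD and 100% = vehicle minus unstimulated blank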
KCNQ2 pot confirm – confirmation of rat KCNQ2 potassium channel potentiators; shares compounds with KCNQ2 enhance; potentiation, less the hit threshold, % at 10 µM; 1,200 tested, 68% active; CHO-KCNQ2 cells, FluxOR thallium flux fluorescence;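 active = fluorescence ratio rising 3 SD or more over the vehicle control mean in both replicates, plus primary screen hit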;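 also: peak minus minimum thallium fluorescence divided by baseline after K/Tl stimulus; 0% = vehicle mean plus 3 SD and 100% = vehicle minus unstimulated blank difference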
Kir21 spec – tests whether KCNQ2 potentiators also affect mouse Kir2.1. shares compounds with KCNQ2 enhance. HEK293 Kir2.1, FluxOR thallium flux fluorescence. activity over 3SD threshold, % at 10 µM. 1,200 tested, 2% active. AID 2345;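 active = fluorescence ratio rise of at least 3 SD above the vehicle-control mean, seen in both replicates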;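 also: 0% = vehicle mean plus 3 SD and 100% = vehicle minus no-stimulus blank window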
KCNQ2 W236L MoA – KCNQ2 potentiators acting on retigabine-insensitive rat KCNQ2 W236L mutant; CHO KCNQ2-W236L, automated patch clamp current; current increase over 3SD of negative controls (%), stronger effect = higher value, % at 25 µM; AID 2558; 940 tested, 10% active; shares compounds with KCNQ2 enhance;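 active = current increase at least 3 SD of the untreated controls above them in both duplicate recordings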
Active calls of the source: *. Most compounds without a hit are left out; they make up all but 1.6% or so of the library.

Screening O=C(CSc1nnnn1C1CCCC1)N1CCCc2ccccc21 returned KCNQ2 block inactive.
Screening CCc1ccc(C(=O)/C=C/Nc2ccc(S(=O)(=O)Nc3cnc4ccccc4n3)cc2)cc1 returned KCNQ2 block inactive.
`O=C(CSc1nc(CCC2CCCC2)nc2ccccc12)NCc1ccc2c(c1)OCO2` gave KCNQ2 block inactive.
`CN1CCN(NC(=O)COc2cccc(C(F)(F)F)c2)CC1` gave KCNQ2 block inactive.
CCc1ccc(Nc2n[n+](-c3ccccc3)c(/C=C/c3ccccc3)s2)cc1 was read as KCNQ2 block inactive, Kir21 confirm 73.5%* and HEK293 ctr inactive.
Screening Cc1ccc(C(=O)NNC(=O)c2csc(N3CCOCC3)n2)s1 returned KCNQ2 enhance 0.51 and KCNQ2 block inactive.
Screening Cc1ccc2c(c1)N(Cc1ccc3c(c1)OCO3)C(=O)C(C)O2 (stereo not given) returned KCNQ2 block inactive.
Screening OC(CNCc1ccccc1F)(c1ccc(F)cc1)c1ccc(F)cc1 returned KCNQ2 block inactive.
CC(C)(C)n1nc2c(c1NC(=O)C1CC(=O)N(c3ccc(Cl)cc3)C1)CS(=O)(=O)C2 (stereo not given) was read as KCNQ2 enhance 0.49 and KCNQ2 block inactive.
CCC(C(=O)O)N1C(=O)C2CCCCC2C1=O (stereo not given) was read as KCNQ2 enhance 0.89 and KCNQ2 block inactive.
For Cc1[nH]n2c(=O)cc(-c3ccc([N+](=O)[O-])cc3)nc2c1-c1ccccc1 the results were KCNQ2 block inactive.
For Cc1cc(C)c2[nH]c(O)c(N=NC(=S)NCC3CCCO3)c2c1 (stereo not given) the results were KCNQ2 enhance 1.22 and KCNQ2 block inactive.
CCCCN(CC)C(=O)c1cccc(Cl)c1 was read as KCNQ2 enhance 1.71 and KCNQ2 block inactive.
For O=C(c1cccc(Cl)c1)N1CCC(c2nc3ccccc3[nH]2)CC1 the results were KCNQ2 enhance 0.82 and KCNQ2 block inactive.
`C=CCn1c(SCC(=O)N2CCN(c3ccccc3)CC2)nc2c([nH]c3ccccc32)c1=O` gave KCNQ2 block inactive.
`Cc1ccc(-c2oc3ccccc3c(=O)c2OCC(=O)O)cc1` gave KCNQ2 block inactive.
`c1ccc(-c2nc(NCCCN3CCOCC3)c3ccccc3n2)cc1` gave KCNQ2 enhance 0.42 and KCNQ2 block inactive.
COc1cccc(/C(C)=N/NS(=O)(=O)c2ccc(Cl)cc2)c1 was read as KCNQ2 enhance 1.03 and KCNQ2 block inactive.
`COc1cccc(C2NC(=O)CCC2[N+](=O)[O-])c1` (stereo not given) gave KCNQ2 block inactive.
COc1ccc(C(C(=O)NC2CCCC2)N(C(=O)c2snc(-c3ccc(F)cc3)c2N)c2ccc(F)cc2)cc1 (stereo not given) was read as KCNQ2 block inactive.
Screening CCc1ccc(CCC(=O)Nc2ccc(C)cc2C)o1 returned KCNQ2 enhance 6.01*, KCNQ2 block inactive, Kir21 confirm inactive, HEK293 ctr inactive, CHO-K1 ctr -8.2, KCNQ1 pot spec -8.5, KCNQ2 pot confirm 1.0*, Kir21 spec -36.2 and KCNQ2 W236L MoA inactive.
For C=CCN(Cc1ccc(OC)c(OC)c1)C(=O)c1cc2cc(F)ccc2[nH]1 the results were KCNQ2 block inactive.
`COc1ccc(S(=O)(=O)NCC(=O)NCCc2ccc(OC)c(OC)c2)cc1` gave KCNQ2 block inactive.
Cc1ccc2oc(C(=O)N(Cc3ccncc3)CC3CCCO3)c(C)c2c1 (stereo not given) was read as KCNQ2 block inactive.
For Cn1c(=O)c2c(SCC(=O)c3ccccc3)nc(C3CC3)nc2n(C)c1=O the results were KCNQ2 enhance 5.4*, KCNQ2 block inactive, Kir21 confirm inactive, HEK293 ctr inactive, CHO-K1 ctr 84.2*, KCNQ1 pot spec -14.4, KCNQ2 pot confirm 2.4*, Kir21 spec -23.9 and KCNQ2 W236L MoA inactive.
Cc1cc(C)c2[nH]c(O)c(N=NC3=NC(=O)CS3)c2c1 was read as KCNQ2 enhance 0.94 and KCNQ2 block inactive.
`Cc1ccc(C)c(S(=O)(=O)N2CCN(C(=O)c3cc(S(=O)(=O)NCc4ccccc4)ccc3C)CC2)c1` gave KCNQ2 block inactive.
CCCN1C(=O)/C(=C/c2ccco2)SC1=Nc1ccc(OC)cc1 was read as KCNQ2 block inactive.
Cc1ccc(C(=O)CSC2=C(C#N)C(c3ccco3)C3=C(CCCC3=O)N2)cc1 (stereo not given) was read as KCNQ2 enhance 6.62*, KCNQ2 block inactive, Kir21 confirm inactive, HEK293 ctr inactive, CHO-K1 ctr 0.0*, KCNQ1 pot spec 5.9*, KCNQ2 pot confirm -7.4 and Kir21 spec -29.5.
CCOc1ccc(N2C(=O)CC(NC3CCN(C(=O)c4ccc(F)cc4)CC3)C2=O)cc1 (stereo not given) was read as KCNQ2 block inactive.
Screening NC(=NCc1ccco1)NC(=O)c1ccc(Cl)cc1 returned KCNQ2 enhance 7.03*, KCNQ2 block inactive, Kir21 confirm inactive, HEK293 ctr inactive, CHO-K1 ctr 2.6*, KCNQ1 pot spec -21.6, KCNQ2 pot confirm 51.0*, Kir21 spec -48.9 and KCNQ2 W236L MoA inactive.
Screening NC(=O)c1cccnc1Oc1ccc(Cl)cc1 returned KCNQ2 block inactive.
Screening NS(=O)(=O)c1ccc(-n2cccc2C=O)cc1 returned KCNQ2 enhance 0.06 and KCNQ2 block inactive.
Fc1ccc(OCCOCCN2CCNCC2)cc1 was read as KCNQ2 block inactive.
`COc1ccc(/C(N)=N/OC(=O)CCc2ccccc2)cc1OC` gave KCNQ2 block inactive.
For COc1ccc(CNC/C=C/c2ccccc2)cc1 the results were KCNQ2 enhance 0.18, KCNQ2 block inactive, Kir21 confirm 18.0%* and HEK293 ctr inactive.

High-throughput results: PubChem, Johns Hopkins Ion Channel Center
